PubChem BioAssay (NCATS)
Where “and” joins values, the source holds several entries; their conditions need not be identical. Identical values can stand only once. Inconclusive results are not listed. Calls of active or inactive are those of the source. Unless noted, the call rests on the fitted dose curve; in most records, active means well fitted curve in the direction sought with a large enough effect in the repeat runs; inconclusive means weak or mixed curves; inactive means no such curve, though single readings can be large; an effect the other way counts as inactive or inconclusive.

What was measured:
[1] = qHTS assay for small molecule agonists of the antioxidant response element (ARE) signaling pathway measured by Nrf2-dependant transcriptional activity (AID 720636);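 further: HepG2 cells with an ARE-driven luciferase reporter; % of control where 0% means no effect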
Method in brief: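 We exposed ARE-luc HepG2 cells, seeded in assay medium with 1% dialyzed FBS and allowed 6 hr to adhere, to test compounds overnight (16 hr, 37 C) before measuring luciferase with ONE-Glo.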

[2] = qHTS assay for small molecule agonists of the antioxidant response element (ARE) signaling pathway measured by Nrf2-dependant transcriptional activity - cell viability counter screen (AID 720653); settings: ARE-bla HepG2 viability, CellTiter-Glo ATP luminescence, 16 h; active compounds read low; further: on the % scale 0 is the no-effect control and ±100 the full control effect
Method in brief: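 Cytotoxicity counter screen: intracellular ATP quantified by CellTiter-Glo luminescence in the same ARE-bla HepG2 plates, after 16 h compound exposure and a 2 h beta-lactamase substrate step.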

[3] = qHTS Assay for Identifying Gametocytocidal Compounds (AID 743244; active means well fitted curve in the direction sought with a large enough effect; an effect the other way counts as inactive or inconclusive;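 further: on the % scale 0 is the no-effect control and ±100 the full control effect; actives lower the fluorescent signal which means gametocytes are killed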); settings: P. falciparum 3D7 stage III-V gametocytes, alamarBlue, 72 h; max response: active compounds read low
Method in brief: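 P. falciparum 3D7 stage III–V gametocytes (20,000 cells/well) were exposed to compounds for 72 h at 37 °C, 5% CO2. AlamarBlue was then added for 24 h; decreased resorufin fluorescence (Ex 525/Em 598 nm) indicated loss of viability.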

[4] = qHTS assay for cell viability of HEK293 cells (AID 743288; active means well fitted curve in the direction sought with a large enough effect; an effect the other way counts as inactive or inconclusive; further: on the % scale 0 is the no-effect control and ±100 the full control effect; nearly all actives have a fitted effect of over 50% in size); settings: ATP luminescence (CellTiter-Glo), 18 h; max response: active compounds read low
Method in brief: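 Steps: plate 2,000 parental HEK293 cells per well; incubate ≥5 h, 37 C; add compounds in DMSO; incubate 18 h, 37 C; add CellTiter-Glo; wait 30 min at room temperature; read luminescence.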

[5] = qHTS assay for cell viability of the p53RE-bla HCT-116 cell line (AID 743292; active means well fitted curve in the direction sought with a large enough effect; an effect the other way counts as inactive or inconclusive; further: on the % scale 0 is the no-effect control and ±100 the full control effect; nearly all actives have a fitted effect of over 55% in size)
Method in brief: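 In this qHTS counter-screen, metabolically competent p53RE-bla HCT-116 cells were counted via their ATP content. Compounds were applied for 16 h at 37 C and luciferase-coupled luminescence was measured.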

[6] = qHTS assay for small molecule antagonists of the retinoid-related orphan receptor gamma (ROR-gamma) signaling pathway - cell viability counter screen (AID 720652);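 further: CHO reporter cells with doxycycline-induced ROR-gamma expression; series mostly up to about 92 µM; compound exposure lasted 16 hr before ATP read; on the % scale 0 is the no-effect control and ±100 the full control effect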
Method in brief: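 ATP-based viability readout in the ROR-gamma reporter CHO cells after 16 hr compound exposure under doxycycline induction.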

[7] = target: Tyrosine-protein kinase Yes (Homo sapiens) (UniProt P07947); assay: qHTS for small molecule inhibitors of Yes1 kinase: Primary Screen (AID 686947; active means well fitted curve in the direction sought with a large enough effect; an effect the other way counts as inactive or inconclusive;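 further: plate controls were DMSO with enzyme for no effect and no-enzyme DMSO wells for full effect; nearly all actives have a fitted effect of over 60% in size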)
Chain of Tyrosine-protein kinase Yes (Homo sapiens) (P07947 whole entry, looked up): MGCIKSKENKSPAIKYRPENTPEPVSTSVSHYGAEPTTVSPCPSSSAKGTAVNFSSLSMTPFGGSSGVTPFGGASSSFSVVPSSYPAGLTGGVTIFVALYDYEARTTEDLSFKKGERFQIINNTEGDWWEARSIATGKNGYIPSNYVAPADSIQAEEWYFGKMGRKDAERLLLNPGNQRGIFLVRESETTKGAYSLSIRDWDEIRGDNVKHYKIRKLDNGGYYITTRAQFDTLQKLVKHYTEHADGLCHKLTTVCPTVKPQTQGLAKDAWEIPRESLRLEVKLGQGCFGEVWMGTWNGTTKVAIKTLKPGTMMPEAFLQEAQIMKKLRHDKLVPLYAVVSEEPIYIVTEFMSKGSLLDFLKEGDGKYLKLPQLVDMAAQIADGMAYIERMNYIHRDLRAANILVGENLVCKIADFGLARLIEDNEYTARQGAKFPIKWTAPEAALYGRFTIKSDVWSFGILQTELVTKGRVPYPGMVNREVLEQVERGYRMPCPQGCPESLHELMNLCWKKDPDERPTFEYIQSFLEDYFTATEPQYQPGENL
Method in brief: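 In this qHTS format, inhibition is expressed relative to DMSO controls with enzyme (maximum) and without enzyme (minimum). The 60 min room-temperature reaction uses 0.1 mM ATP, with ADP detected by luminescence.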

[8] = qHTS for small molecule inhibitors of Yes1 kinase: Counter Assay (AID 686950; active means well fitted curve in the direction sought with a large enough effect; an effect the other way counts as inactive or inconclusive;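 further: no kinase present so only ADP-Glo detection of a fixed ADP amount is tested; luminescence from ADP-Glo reporting ADP in a fixed ATP and ADP mixture; series mostly up to about 77 µM; 0% = DMSO wells with ATP plus ADP and -100% = ATP-only wells without ADP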)
Method in brief: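 ADP-Glo luminescence read after a 60 min room-temperature incubation of compound with an ATP/ADP mix (0.08 mM/0.02 mM) and no kinase, following a 20 min compound preincubation. Signal scaled between ATP+ADP (max) and 0.1 mM ATP-only (min) wells; Tris pH 7.5, Mg2+, DTT.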

[9] = qHTS for compounds that reverse cellular toxicity of Amyloid beta (A-beta) peptide in yeast: LOPAC Validation Assay (AID 720559; active means well fitted curve in the direction sought with a large enough effect; an effect the other way counts as inactive or inconclusive;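 further: plate controls were DMSO for no effect and equimolar ferric chloride plus clioquinol rescue for full effect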)
Method in brief: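 Yeast expressing toxic A-beta grown with pinned compounds at 30 C for 48 hr. Growth measured as absorbance at 600 nm; data normalized to DMSO and to an equimolar FeCl3/clioquinol mixture as positive control.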

[10] = qHTS for Activators of Parkin Expression: LOPAC Validation Assay (NLuc Reporter) (AID 720572; active means well fitted curve in the direction sought with a large enough effect; an effect the other way counts as inactive or inconclusive)
Method in brief: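 Compound effects on Parkin promoter activity were measured as NanoLuc luminescence after 24 h at 37 C. The neuronal reporter line also carried FLuc, which was read first. LOPAC compounds were tested at 7 concentrations, with normalization to DMSO (0%) and positive control (100%).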

[11] = target: T1, Hexokinase-4 (Homo sapiens) + Glucokinase regulatory protein (Homo sapiens) (UniProt P35557+Q14397); assay: qHTS assay for inhibitors of recombinant human GCK-GKRP interaction: Diaphorase-coupled assay (AID 743205; active means well fitted curve in the direction sought with a large enough effect; an effect the other way counts as inactive or inconclusive)
T1 sequence (P35557 whole entry, looked up): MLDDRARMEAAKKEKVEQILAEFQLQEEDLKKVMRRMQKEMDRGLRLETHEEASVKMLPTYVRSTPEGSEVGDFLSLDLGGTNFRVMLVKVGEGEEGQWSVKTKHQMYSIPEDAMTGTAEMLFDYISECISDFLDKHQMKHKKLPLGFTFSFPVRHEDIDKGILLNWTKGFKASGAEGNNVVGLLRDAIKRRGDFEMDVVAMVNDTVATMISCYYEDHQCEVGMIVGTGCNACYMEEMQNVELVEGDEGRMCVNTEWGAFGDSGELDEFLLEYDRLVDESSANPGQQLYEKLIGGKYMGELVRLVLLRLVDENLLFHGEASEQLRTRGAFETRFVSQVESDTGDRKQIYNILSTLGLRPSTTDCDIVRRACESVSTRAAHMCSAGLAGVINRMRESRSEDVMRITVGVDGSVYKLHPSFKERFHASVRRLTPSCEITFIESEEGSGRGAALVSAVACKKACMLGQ
T1 sequence (Q14397 whole entry, looked up): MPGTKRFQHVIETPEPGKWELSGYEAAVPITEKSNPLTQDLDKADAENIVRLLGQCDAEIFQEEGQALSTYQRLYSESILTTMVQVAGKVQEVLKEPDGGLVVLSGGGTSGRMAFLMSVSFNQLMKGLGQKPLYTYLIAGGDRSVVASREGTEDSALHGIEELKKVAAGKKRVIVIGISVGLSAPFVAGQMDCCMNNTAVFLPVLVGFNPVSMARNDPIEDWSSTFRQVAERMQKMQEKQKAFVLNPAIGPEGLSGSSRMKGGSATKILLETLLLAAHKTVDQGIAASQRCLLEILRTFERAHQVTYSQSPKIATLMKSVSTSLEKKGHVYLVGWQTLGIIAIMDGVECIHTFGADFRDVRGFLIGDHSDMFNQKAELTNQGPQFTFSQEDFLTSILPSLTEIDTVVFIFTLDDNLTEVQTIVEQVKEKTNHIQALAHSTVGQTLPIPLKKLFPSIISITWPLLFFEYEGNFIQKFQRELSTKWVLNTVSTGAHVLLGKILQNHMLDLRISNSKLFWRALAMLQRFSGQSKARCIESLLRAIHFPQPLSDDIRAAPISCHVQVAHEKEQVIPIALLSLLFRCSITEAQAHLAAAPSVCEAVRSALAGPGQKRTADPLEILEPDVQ
Method in brief: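 Compounds pre-incubated 20 min with substrate, then 10 nM GST-GCK with 10 nM FLAG-GKRP added. GCK activity coupled via G6PDH and diaphorase to resorufin (5 mM glucose, 0.4 mM ATP, 0.15 mM NADP+, pH 7.6), read kinetically over 30 minutes at Ex 525/Em 590 nm.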

[12] = target: T1, Hexokinase-4 (Homo sapiens) + Glucokinase regulatory protein (Homo sapiens); assay: qHTS assay for inhibitors of recombinant human GCK-GKRP interaction: ADP-Glo assay (AID 743206; active means well fitted curve in the direction sought with a large enough effect; an effect the other way counts as inactive or inconclusive;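 further: plate controls were DMSO plus enzyme for no effect and no enzyme for full effect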)
Method in brief: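 Pin-transferred compounds meet a 15 nM GST-GCK/15 nM FLAG-GKRP/2 uM S6P mix (dispense concentrations). ATP is then added to 0.4 mM final with 5 mM glucose, and the reaction runs 60 min at room temperature. ADP is quantified luminescently.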

[13] = target: T1, Hexokinase-4 (Homo sapiens) + Glucokinase regulatory protein (Homo sapiens); assay: qHTS assay for inhibitors of recombinant human GCK-GKRP interaction: HTRF assay (AID 743207; active means well fitted curve in the direction sought with a large enough effect; an effect the other way counts as inactive or inconclusive;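 further: 0% = DMSO with GCK present and -100% = DMSO wells lacking GCK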)
Method in brief: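 HTRF binding of 5 nM GST-GCK and 5 nM FLAG-GKRP with 2 uM S6P in pH 7.1 Hepes buffer (MgCl2, KCl, DTT, Tween 20, BSA). Anti-FLAG XL665 and anti-GST donor added, 60 min at room temperature; 665/615 nm read, normalized to with- and without-GCK controls.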

OC[C@H]1O[C@@](CO)(O[C@H]2O[C@H](CO)[C@@H](O)[C@H](O)[C@H]2O)[C@@H](O)[C@@H]1O
inactive: Potency [1] | max response [2] -5.77% | max response [3] 6.47% | max response [4] -4.31% | outcome [5]

Cc1ccc(S(=O)(=O)O)cc1C
inactive: Potency [1] | outcome [6] | max response [2] 12.7% | max response [3] 1.6% | outcome [5]

CO[C@H]1C[C@@H]2CC[C@@H](C)[C@@](O)(O2)C(=O)C(=O)N2CCCC[C@H]2C(=O)O[C@H]([C@H](C)C[C@@H]2CC[C@@H](OC(=O)C(C)(CO)CO)[C@H](OC)C2)CC(=O)[C@H](C)/C=C(\C)[C@@H](O)[C@@H](OC)C(=O)[C@H](C)C[C@H](C)/C=C/C=C/C=C/1C
inactive: outcome [7] | outcome [8] | max response [3] -3.38%

OB(O)O
inactive: Potency [1] | outcome [6] | max response [2] -7.44% and 3.96% | max response [3] 7.6% | outcome [5]

NC(N)=O
inactive: Potency [1] | outcome [6] | max response [2] -1.96% | max response [3] 2.55% | outcome [5]

N[C@@H](Cc1cc(I)c(Oc2ccc(O)c(I)c2)c(I)c1)C(=O)O
inactive: Potency [1] | max response [2] -4.18% | max response [3] 3.17% | max response [4] -8.83% | outcome [5]

CC1=CCC2CC1C2(C)C (stereo unspecified)
inactive: Potency [1] | outcome [6] | max response [2] -2.11% | max response [3] 3.27% | outcome [5]

C/C=C/C=C/C(=O)O
inactive: Potency [1] | outcome [6] | max response [2] -1.45% | outcome [5]

c1ccc2ccccc2c1
inactive: Potency [1] | outcome [6] | max response [2] 1.06% and 1.45% | max response [3] 6.18% | outcome [5]

OC[C@H]1O[C@@H]2O[C@H]3[C@H](O)[C@@H](O)[C@@H](O[C@H]4[C@H](O)[C@@H](O)[C@@H](O[C@H]5[C@H](O)[C@@H](O)[C@@H](O[C@H]6[C@H](O)[C@@H](O)[C@@H](O[C@H]7[C@H](O)[C@@H](O)[C@@H](O[C@H]1[C@H](O)[C@H]2O)O[C@@H]7CO)O[C@@H]6CO)O[C@@H]5CO)O[C@@H]4CO)O[C@@H]3CO
inactive: Potency [1] | outcome [6] | max response [2] -2.78% and 5.87% | max response [3] -7.1% | outcome [5]

CC[C@H]1OC(=O)[C@H](C)[C@@H](O[C@H]2C[C@@](C)(OC)[C@@H](O)[C@H](C)O2)[C@H](C)[C@@H](O[C@@H]2O[C@H](C)C[C@H](N(C)C)[C@H]2O)[C@](C)(O)C[C@@H](C)CN(C)[C@H](C)[C@@H](O)[C@]1(C)O
inactive: Potency [1] | outcome [6] | max response [2] -20.4% | max response [4] -7.47% | outcome [5]

CC(C)[C@@H]1CC[C@@H](C)C[C@H]1O
inactive: Potency [1] | max response [2] 0.622% | max response [3] 20.4% | max response [4] -12.7% | outcome [5]

CCCCC
inactive: Potency [1] | outcome [6] | max response [2] -14.6% | max response [3] 2.54% | outcome [5]

Oc1ccc(/C=C/c2cc(O)cc(O)c2)cc1
inactive: outcome [9] | outcome [10] | outcome [6] | max response [2] 7.43% and -3.23% | outcome [11] | outcome [12] | outcome [13] | max response [3] -0.421% and 10.7% | outcome [5]

OCl
inactive: Potency [1] | outcome [6] | max response [2] -6.58% | max response [3] 13.5% | outcome [5]

CC(C)O
inactive: Potency [1] | outcome [6] | max response [2] 2% | max response [3] 0.211% | outcome [5]

CCOC(C)OCC
inactive: Potency [1] | outcome [6] | max response [2] -4.14% | max response [3] 16.8% | outcome [5]

OCC(O)CO
inactive: Potency [1] | outcome [6] | max response [2] -6.54% and -5.61% | outcome [5]

C[C@H](CCC(=O)O)[C@H]1CC[C@H]2[C@@H]3[C@H](O)C[C@@H]4C[C@H](O)CC[C@]4(C)[C@H]3C[C@H](O)[C@]12C
inactive: Potency [1] | outcome [6] | max response [2] 1.94% | max response [3] -6.23% | outcome [5]

CC1=CC(=O)NS(=O)(=O)O1
inactive: Potency [1] | outcome [6] | max response [2] 6.07% and 6.81% | max response [3] -2.22% | max response [4] -5.77% and -0.759% | outcome [5]
